Among the data in PubChem BioAssay (Tox21) are Potency, activity change, positive = activation and outcome values, retold here.

The nature of assay [1]: qHTS assay to identify small molecule agonists of the constitutive androstane receptor (CAR) signaling pathway - cell viability counter screen (AID 1224836). Also: nearly all actives have a fitted effect of over 45% in size. Also: potency is read from the fitted curve at half-maximal effect. The essentials:
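HepG2 cells stably carrying hCAR and a CYP2B6-2.2kb reporter; 15-concentration compounds plus PK11195 (final 0.75 uM), 23 hr at 37 C/5% CO2. Viability read by CellTiter-Fluor fluorescence.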

Assay [2] can be described thus: qHTS assay to identify small molecule antagonists of the constitutive androstane receptor (CAR) signaling pathway - cell viability counter screen (AID 1224837). Also: nearly all actives have a fitted effect of over 45% in size. Also: potency is read from the fitted curve at half-maximal effect. The essentials: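 In quantitative HTS format, compounds at 15 concentrations were applied to HepG2 cells double-transfected with hCAR and CYP2B6-2.2kb under 50 nM CITCO stimulation; live-cell protease activity was read after 23 hr via CellTiter-Fluor.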

For assay [3], the target named is Nuclear receptor subfamily 1 group I member 3 (Homo sapiens) (UniProt Q14994). Nature of the assay: qHTS assay to identify small molecule antagonists of the constitutive androstane receptor (CAR) signaling pathway (AID 1224838). Also: % is scaled to controls: 0 for no effect and ±100 for the full control effect; nearly all actives have a fitted effect of over 40% in size. The essentials: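 CITCO-stimulated (50 nM final) HepG2 cells stably transfected with hCAR and CYP2B6-2.2kb luciferase were exposed to compounds at 15 concentrations for 24 h at 37 C/5% CO2. A luciferase reagent was added and luminescence recorded after 30 min.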
For orientation: Quantitative high-throughput screening tests each substance at several concentrations.

Assay [4] in a line: qHTS assay to identify small molecule antagonists of the estrogen related receptor signaling pathway with the pleiotropic PPARgamma coactivator (PGC) from Tox21 10K library - cell viability counter screen (AID 1224840; active = well fitted cell-killing curve with a large enough effect in the repeat runs, not every such curve was filed as active; also: nearly all actives have a fitted effect of over 40% in size; also: potency is read from the fitted curve at half-maximal effect). In short, it runs like this: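 Viability counter screen, PGC/ERR cells: 17.5 h compound exposure at 37 C, CellTiter-Fluor fluorescence endpoint.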
For assay [5], the target named is Thyrotropin receptor (Homo sapiens) (UniProt P16473). As to the kind of experiment: qHTS assay to identify small molecule agonists of the thyroid stimulating hormone receptor (TSHR) signaling pathway (AID 1224843; calls by dose curve; also: nearly all actives have a fitted effect of over 45% in size; also: potency is read from the fitted curve at half-maximal effect; as to activation: % is scaled to controls: 0 for no effect and ±100 for the full control effect). The essentials: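 Agonist-mode screen: TSHR HEK293 cells received test chemicals for half an hour at room temperature, then HTRF cAMP detection reagents for one hour prior to fluorescence measurement. Each chemical ran as a 15-concentration series, triplicated.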

Assay [6] is described as follows: qHTS assay to identify small molecule agonists of the hypoxia (HIF-1) signaling pathway - cell viability counter screen (AID 1224844; calls by dose curve; also: nearly all actives have a fitted effect of over 50% in size; also: potency is read from the fitted curve at half-maximal effect). The essentials: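 Same wells as the HIF-1 reporter screen; ME-180 cells carrying HRE-bla, 17 hr treatment at 37C; CellTiter-Glo luminescence read after 30 min at room temperature.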
Assay [7] is described as follows: qHTS RealTime-Glo MT Cell Viability Assay in HepG2 cells - 24 hour (AID 1224867). Also: nearly all actives have a fitted effect of over 50% in size. Also: potency is read from the fitted curve at half-maximal effect. The essentials: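 Luminescence read-out: viable HepG2 cells reduce a prosubstrate to a NanoLuc substrate, giving a signal proportional to live cell number. Reads taken at 0, 8, 16, 24, 32 and 40 h of compound exposure at 37 C.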
The nature of assay [8]: qHTS RealTime-Glo MT Cell Viability Assay in HepG2 cells - 40 hour (AID 1224870). Also: % is scaled to controls: 0 for no effect and ±100 for the full control effect; nearly all actives have a fitted effect of over 50% in size. The essentials: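 HepG2 cells (600/well) mixed with RealTime-Glo MT reagent, settled 5 h at 37 C/5% CO2 before compound addition. Nonlytic NanoLuc luminescence from viable-cell prosubstrate reduction read repeatedly during 40 h treatment at 37 C.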
Assay [9] in a line: A CellTox Green Cytotoxicity Assay to monitor cytotoxicity in HEK293 cells - 40 hour (AID 1224871). Also: % is scaled to controls: 0 for no effect and ±100 for the full control effect; nearly all actives have a fitted effect of over 45% in size. The essentials: (§1)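 Homogeneous no-lysis format: HEK293 cell suspension mixed with CellTox Green reagent, seeded, incubated 5 h at 37 C/5% CO2, then dosed by pintool with compound in DMSO.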
For assay [10], the target named is Nuclear receptor subfamily 1 group I member 3 (Homo sapiens) (UniProt Q14994). Nature of the assay: qHTS assay to identify small molecule agonists of the constitutive androstane receptor (CAR) signaling pathway (AID 1224839). Also: % is scaled to controls: 0 for no effect and ±100 for the full control effect; nearly all actives have a fitted effect of over 15% in size. The essentials: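 HepG2 cells stably co-transfected with hCAR and a CYP2B6-2.2kb luciferase reporter; compounds at 15 concentrations with 0.75 uM PK11195 present. After 24 hr at 37 C, luciferase read by ONE-Glo luminescence.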

Assay [11] is described as follows: qHTS assay to identify small molecule antagonists of the estrogen related receptor signaling pathway with the pleiotropic PPARgamma coactivator (PGC) from Tox21 10K library (AID 1224841; call rule not given here; also: actives are mostly falling curves and most rising ones were filed inactive; nearly all actives have a fitted effect of over 50% in size; also: potency is read from the fitted curve at half-maximal effect). In short, it runs like this:
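In the PGC/ERR line, DMSO solutions of test chemicals are pin-delivered to 2,000 cells/well six hours after dispensing. Following eighteen hours' incubation, One-Glo reagent is added and luminescence recorded.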

The nature of assay [12]: qHTS assay to identify small molecule agonists of the estrogen related receptor signaling pathway with the pleiotropic PPARgamma coactivator (PGC) from Tox21 10K library (AID 1224842). Also: % is scaled to controls: 0 for no effect and ±100 for the full control effect; nearly all actives have a fitted effect of over 15% in size. In short, it runs like this:
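PGC/ERR reporter cell line, 2,000 cells per well, incubated 6 h at 37 C before 23 nL compound in DMSO was added. After 18 h at 37 C, One-Glo luminescence read following 30 min at room temperature.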

Assay [13] is described as follows: qHTS assay to identify small molecule agonists of H2AX - cell viability counter screen (AID 1224847; calls by dose curve; also: nearly all actives have a fitted effect of over 30% in size; also: potency is read from the fitted curve at half-maximal effect). In short, it runs like this:
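CHO-K1 cells plated overnight at 37C, then exposed 3 h at 37C to compounds at 15 concentrations (0.76% DMSO final). Viability by CellTiter-Glo luminescence after 30 min at room temperature.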

Assay [14] in a line: qHTS assay to identify small molecule agonists of the estrogen related receptor (ERR) signaling pathway from Tox21 library (AID 1224849; calls by dose curve; also: % is scaled to controls: 0 for no effect and ±100 for the full control effect; nearly all actives have a fitted effect of over 15% in size). To be noted: ERR reporter cell line, ONE-Glo luciferase, 18 h. The essentials:
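Reporter cells (ERR, NTP source) treated with Tox21 10K compounds 18 h, 37 C. Readout: ONE-Glo luminescence, 30 min RT.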

The nature of assay [15]: qHTS RealTime-Glo MT Cell Viability Assay in HEK293 cells - 16 hour (AID 1224872). Also: nearly all actives have a fitted effect of over 50% in size. Also: potency is read from the fitted curve at half-maximal effect. In short, it runs like this: (§2)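 Nonlytic real-time viability readout: viable cells convert prosubstrate to NanoLuc substrate, giving luminescence proportional to live cell number. HEK293, 600 cells/well, compound added after 5 h, continuous culture at 37 C.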
Assay [16] in a line: qHTS assay to identify small molecule agonists of the hypoxia (HIF-1) signaling pathway (AID 1224846; active = well fitted activation curve with a large enough effect in the signal ratio in the repeat runs, not every such curve was filed as active; the % refers to the signal ratio; also: % is scaled to controls: 0 for no effect and ±100 for the full control effect). The essentials: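 In ME-180 cells bearing an HRE-bla construct, 17 h treatment with DMSO-dissolved compounds at 37C was followed by CCF4-AM loading to quantify reporter induction.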
Assay [17] can be described thus: qHTS RealTime-Glo MT Cell Viability Assay in HEK293 cells - 32 hour (AID 1224868). In short, it runs like this:
as §2

Assay [18] in a line: A CellTox Green Cytotoxicity Assay to monitor cytotoxicity in HEK293 cells - 0 hour (AID 1224869). In short, it runs like this: as §1
A short description of assay [19]: qHTS assay to identify small molecule agonists of H2AX (AID 1224845; active = well fitted activation curve with a large enough effect in the signal ratio in the repeat runs, not every such curve was filed as active; the % refers to the signal ratio; also: % is scaled to controls: 0 for no effect and ±100 for the full control effect). In short, it runs like this:
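Wild-type CHO-K1 cells, plated overnight, exposed 3hr at 37C to 15 concentrations (0.76% DMSO final). Lysed, then HTRF anti-pH2AX (S139) cryptate and anti-H2AX-d2 antibodies, 24 hr room temperature; 665/620 nm emission read.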

Assay [20] is described as follows: qHTS assay to identify small molecule antagonists of the estrogen related receptor (ERR) signaling pathway from Tox21 library (AID 1224848). The essentials:
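Quantitative high-throughput format: ERR reporter cells (2,000/well) pre-incubated 6 h, treated 18 h at 37 C with compounds in DMSO alongside positive and negative controls, then read by ONE-Glo luminescence.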

The mark [21] stands for this setting: at 92.4 µM (top of the series) unless noted.

Where “and” joins values, the source holds several entries; their conditions need not be identical. Equal entries are not always repeated. Inconclusive results are not listed. More than one record can exist for a structure, and the calls need not agree. Calls of active or inactive are those of the source. Unless noted, calls follow the shape of the dose curve; as a rule, active = well fitted curve in the direction sought with a large enough effect in the repeat runs; inconclusive = weak or mixed curves; inactive = no such curve, though single readings can be large; an effect the other way counts as inactive or inconclusive.

Sequence of Nuclear receptor subfamily 1 group I member 3 (Homo sapiens) (Q14994 whole entry, looked up): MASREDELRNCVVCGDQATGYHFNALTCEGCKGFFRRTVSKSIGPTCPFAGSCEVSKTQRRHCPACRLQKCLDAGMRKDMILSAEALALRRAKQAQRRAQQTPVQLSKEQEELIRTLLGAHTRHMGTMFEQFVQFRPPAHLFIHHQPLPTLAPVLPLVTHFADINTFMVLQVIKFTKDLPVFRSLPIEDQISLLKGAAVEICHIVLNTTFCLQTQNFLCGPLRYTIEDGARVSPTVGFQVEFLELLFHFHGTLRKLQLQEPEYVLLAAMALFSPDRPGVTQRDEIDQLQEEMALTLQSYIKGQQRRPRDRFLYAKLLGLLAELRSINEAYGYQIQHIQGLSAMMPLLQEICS
Sequence of Thyrotropin receptor (Homo sapiens) (P16473 whole entry, looked up): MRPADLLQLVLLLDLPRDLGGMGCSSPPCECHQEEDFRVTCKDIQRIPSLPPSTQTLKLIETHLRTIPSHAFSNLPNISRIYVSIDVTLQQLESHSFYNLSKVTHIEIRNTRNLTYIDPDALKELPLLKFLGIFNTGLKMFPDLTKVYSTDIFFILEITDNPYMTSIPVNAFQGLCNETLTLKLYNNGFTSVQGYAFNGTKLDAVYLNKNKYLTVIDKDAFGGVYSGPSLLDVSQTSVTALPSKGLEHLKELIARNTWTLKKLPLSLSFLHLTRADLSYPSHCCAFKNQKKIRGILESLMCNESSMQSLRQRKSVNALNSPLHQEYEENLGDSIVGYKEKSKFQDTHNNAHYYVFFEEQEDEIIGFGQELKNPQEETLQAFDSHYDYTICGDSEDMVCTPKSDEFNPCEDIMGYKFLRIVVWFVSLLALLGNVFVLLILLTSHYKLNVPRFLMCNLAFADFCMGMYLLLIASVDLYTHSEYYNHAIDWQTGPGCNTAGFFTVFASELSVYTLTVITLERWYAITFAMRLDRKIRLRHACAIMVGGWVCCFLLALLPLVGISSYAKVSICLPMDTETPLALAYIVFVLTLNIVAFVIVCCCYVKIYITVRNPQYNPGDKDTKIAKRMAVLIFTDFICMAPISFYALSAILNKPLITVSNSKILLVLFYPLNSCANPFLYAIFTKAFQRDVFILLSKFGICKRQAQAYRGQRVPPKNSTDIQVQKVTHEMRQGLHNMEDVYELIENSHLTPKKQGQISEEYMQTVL

As to `CCCCNc1c(C(=O)OCC)c(C)nc2c1cnn2CC`, the Potency entry in assay [1], in assay [2], in assay [3], in assay [4], in assay [5] and in [6] was “inactive” in each case. Further, the Potency entry in assay [7], in assay [8] and in assay [9] was “inactive” in each case.
Turning to `S=P(N1CC1)(N1CC1)N1CC1`, the Potency result in [1], in assay [2], in assay [10], in [4], in [12] and in [5] was “inactive” each time. In addition, the Potency result in assay [13], in assay [7], in [8], in assay [9] and in assay [15] was “inactive” throughout. The Potency in [11] is 5.74 µM (active). Besides, in assay [14] (setting [21]), the activity change, positive = activation is -21.7% (inactive).
`O=C(O)Cc1ccc(OCCNC[C@H](O)c2ccccc2)cc1`: the Potency entry in assay [1], in assay [2], in assay [3], in assay [4], in [5] and in assay [6] was “inactive” in each case. In addition, the Potency entry in assay [13], in assay [7], in assay [17], in [18], in assay [8] and in assay [9] was “inactive” throughout. The Potency result in assay [15] was “inactive”. The call in assay [16] was inactive.
As for `CC(C)=C1CC[C@@H](C)CC1=O`, the Potency entry in assay [1], in assay [2], in assay [3], in [4], in assay [5] and in [6] was “inactive” each time. In addition, the Potency result in assay [13], in assay [7], in assay [18], in assay [8] and in [15] was “inactive” in each case. In [16], the outcome was inactive.
For the compound `C1CC(COCC2CO2)CCC1COCC1CO1` (centres undefined), the Potency entry in assay [1], in assay [2], in assay [3], in [4], in assay [12] and in assay [5] was “inactive” each time. Also, the Potency entry in [19], in [13], in assay [7], in [17], in assay [18] and in assay [8] was “inactive” each time. Besides, the Potency entry in [9] and in assay [15] was “inactive” each time. For the same compound, the activity change, positive = activation in [14] (setting [21]) was -24.4% (inactive).
`CC1=C(/C=C/C(C)=C/C=C/C(C)=C/C(=O)Nc2ccc(O)cc2)C(C)(C)CCC1`: the Potency is 23.7 µM (active) in assay [1]; 29.8 µM (active) in assay [2]; 28 µM (active) and 13.3 µM (active) in assay [4]; 6.27 µM (active) in assay [11]; 22.2 µM (active) and 11.9 µM (active) in assay [5]; 22.4 µM (active) and 19 µM (active) in [6]. Besides, the Potency in [13] is 103 µM (active); in assay [20], 14 µM (active) and 11.9 µM (active); in assay [7], “inactive and 26.8 µM (active)”; in assay [15], 796 nM (active) and 477 nM (active). In addition, the Potency result in assay [10], in assay [12], in assay [19], in assay [18] and in assay [8] was “inactive” in each case. For the same compound, the activity change, positive = activation in [14] (at 42.5 µM (top of the series)) was -57.7% (inactive); in [14] (at 92.4 µM (top of the series)) it was -54.4% (inactive).
As to `CCCSS/C(CCO)=C(\C)N(C=O)Cc1cnc(C)nc1N`, the Potency entry in assay [1], in assay [2], in assay [10], in assay [4], in [5] and in assay [6] was “inactive” in each case. For the same compound, the Potency result in [18] and in assay [9] was “inactive” in each case. The outcome in [16] was inactive.
With `CC(C)(C)CC(C)(C)c1ccccc1O`, the Potency entry in assay [1], in [2], in assay [10], in assay [4], in assay [11] and in assay [12] was “inactive” throughout. For the same compound, the Potency result in assay [18] and in assay [8] was “inactive” in each case. For the same compound, the Potency in assay [5] is 13.8 µM (active); in assay [13], 90.3 µM (active); in assay [15] it was 39.1 µM (active). For the same compound, the activity change, positive = activation in [14] (setting [21]) is 1.59% (inactive).
For the compound `OCCC(O)CO` (centres undefined), the Potency result in assay [1], in assay [2], in assay [3], in assay [4], in assay [5] and in assay [6] was “inactive” in each case. The Potency entry in [19], in [13], in [17], in assay [18], in assay [8] and in assay [15] was “inactive” in each case. Moreover, the compound was classed as inactive in assay [16].
